According to PubChem BioAssay:
Unmarked numbers belong to inactive results.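 The calls were made as follows, unless noted: active = RAM network inhibition above 8.4% in each of two replicates, 3 SD over the compound average; inconclusive = above 8.4% inhibition in only one replicate; inactive = 8.4% inhibition or less in each replicate.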

test: inhibitors of the yeast RAM network, pilot screen, dse1pr::URA3 reporter, 5-FOA selection (AID 869;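 active = inhibition over a set limit, the all-compound mean plus 3 SD, in both replicate runs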;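 also: 0% = DMSO wells with no growth and 100% = 10 µM 1-NA-PP1 with full growth; RAM network block rescues cells from 5-FOA so hits raise OD615 growth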); conditions: S. cerevisiae dse1pr::URA3 5-FOA growth, OD615, 2 d; at 10 µM; stronger effect = higher value; strain carries analog-sensitive mutant Cbk1 kinase

| SMILES | inhibition [%] |
| --- | --- |
| CCCCCn1c(=O)[nH]c2cc(C(=O)NCc3ccc4c(c3)OCO4)ccc2c1=O | 3.82 |
| O=C(C1=C(O)C(=O)N(CCc2ccccc2)C1c1cccnc1)c1ccco1 (stereo not given) | 2.01 |
| Cc1ccc2c(c1)c(C)c(C)n2CC(O)Cn1nc(C)cc1C (stereo not given) | 2.1 |
| CCOC(=O)N1CCC(NC(=O)C(Cc2ccccc2)NC(=O)C2CCCCC2)CC1 (stereo not given) | 0.04 |
| c1coc(CNc2nc3sc4c(c3c3ncnn23)CCCC4)c1 | 2.65 |
| COc1ccc(N2CCN(CCNC(=O)c3ccc(NC(=O)C4CCCO4)cc3)CC2)cc1 (stereo not given) | 1.68 |
| Cc1cc(C)n(-c2cc(=O)n(C)c(=O)n2C)n1 | 0.755 |
| Cc1ccnc(Sc2nc3c(c(=O)[nH]c(=O)n3C)n2CCCc2ccccc2)n1 | 1.6 |
| Cc1ccc(Cn2c(Sc3nccc(C)n3)nc3c2c(=O)[nH]c(=O)n3C)cc1 | 2.89 |
| Cc1ccc(CNC(=O)CCS(=O)(=O)c2cccc3nonc23)cc1 | 1.71 |
| CCC(=O)Nc1cc(C)c(NC(=O)c2ccco2)cn1 | 1.52 |
| CNC(=O)c1ccc(-c2sc3nc(N4CCOCC4)c4c(c3c2N)CCCC4)o1 | -0.54 |
| CC(=O)NCC(=O)N(c1c(C)n(C)n(-c2ccccc2)c1=O)C1(C(=O)NC2CCCC2)CCCCC1 | 1.13 |
| CCN(CC)S(=O)(=O)c1cc(Br)ccc1OC | 0.72 |
| Cc1ccc(S(=O)(=O)N2CCC(C(=O)N[C@@H](C)C(=O)NCC3CCCO3)CC2)cc1 (stereo not given in full) | 2.1 |
| COc1ccc(C2C3=C(CC(C)(C)CC3=O)Nc3n[nH]c(C)c32)cc1 (stereo not given) | 1.51 |
| O=C(Nc1nnc(C2CC2)o1)c1ccc(S(=O)(=O)N2CCCc3ccccc32)cc1 | 0.79 |
| C=CCNC(=O)c1ccc2c(c1)nnn2C | 2.63 |
| COc1ccc(CNc2oc(COc3ccccc3)nc2C#N)cc1 | 4.33 |
| N#C/C(=C1\CCCN1)c1ccc2ccccc2n1 | 2.02 |

| SMILES | inhibition [%] |
| --- | --- |
| OCC1(c2cc(C(F)(F)F)n[nH]2)CCCCC1 | 1.2 |
| O=C(OCC(=O)N1CCN(C(=O)c2ccco2)CC1)C1=COCCO1 | 2.21 |
| COc1ccc(Nc2ncnc3c2cnn3Cc2ccccc2)cc1 | 1 |
| CCCSc1nc(N)c2c3c(sc2n1)CN(C)CC3 | 1.02 |
| CC(NC(=O)C(C)(C)C)c1nc2ccccc2n1C (stereo not given) | 0.63 |
| CC1CN(C(=O)c2ccccc2C(=O)c2ncc[nH]2)CC(C)O1 (stereo not given) | 2.07 |
| S=c1nc(-c2ccccc2)n(CCN2CCOCC2)c2c1CCCC2 | 1.71 |
| CCCCCCn1c(SCC(=O)c2ccccc2)nc2c1c(=O)[nH]c(=O)n2C | 2.08 |
| COCC(=O)NCc1nc2ccccc2[nH]1 | 1.76 |
| COC(=O)CCC(=O)Oc1ccc(OC(=O)CCC(=O)OC)cc1 | 1.48 |
| CC1Cc2ccccc2N1C(=O)CCS(=O)(=O)c1cccc2nonc12 (stereo not given) | 0.56 |
| O=C(CN1CCN(c2ccccn2)CC1)Nc1cccc(C(F)(F)F)c1 | 2.27 |
| CCN(CC)C(=O)c1cn(CC)c(=O)c2cc(OC)c(OC)cc12 | 0.93 |
| CC1(C)Cc2c(sc3c2c(=N)n(Cc2ccco2)c(=O)n3CC(=O)Nc2cccc(Cl)c2)CO1 | 3.25 |
| CCCCCn1c(=O)[nH]c2cc(C(=O)NCCCN(CC)CC)ccc2c1=O | 1.65 |
| CCOC(=O)C1CCN(C(=O)c2ccc(NC(=O)C3CCCO3)cc2)CC1 (stereo not given) | 1.09 |
| Cc1sc(NC(=O)c2ccco2)c(C(c2cccnc2)N2CCN(c3ccc(F)cc3)CC2)c1C (stereo not given) | 1.42 |
| CCN(CC)S(=O)(=O)c1ccc(NC(=O)Cn2c(=O)oc3ccccc32)cc1 | 2.38 |
| c1ccc(Nc2nc(N3CCCCC3)nc(N3CCNCC3)n2)cc1 | 0.98 |
| Nc1ncnc2c1ncn2C1CCC(CO)C(O)C1 (stereo not given) | 1.32 |

test: RAM signaling pathway blockade in yeast – S. cerevisiae, Pdr1DBD-CYC8 efflux-inhibited sensitized strain, primary screen (AID 1298);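 also: 0% = DMSO untreated cells without growth and 100% = 10 µM 1-NA-PP1 full growth; higher means more yeast growth rescued from 5-FOA killing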; conditions: S. cerevisiae cbk1-as DSE1-URA3 strain, 5-FOA growth OD615, 2 d; at 50 µM; stronger effect = higher value

| SMILES | RAM network inhibition [%] |
| --- | --- |
| CCCCCn1c(=O)[nH]c2cc(C(=O)NCc3ccc4c(c3)OCO4)ccc2c1=O | 5.87 |
| O=C(C1=C(O)C(=O)N(CCc2ccccc2)C1c1cccnc1)c1ccco1 (stereo not given) | 2.81 |
| Cc1ccc2c(c1)c(C)c(C)n2CC(O)Cn1nc(C)cc1C (stereo not given) | 0.58 |
| CCOC(=O)N1CCC(NC(=O)C(Cc2ccccc2)NC(=O)C2CCCCC2)CC1 (stereo not given) | 6.59 |
| c1coc(CNc2nc3sc4c(c3c3ncnn23)CCCC4)c1 | 3.48 |
| COc1ccc(N2CCN(CCNC(=O)c3ccc(NC(=O)C4CCCO4)cc3)CC2)cc1 (stereo not given) | 7.42 |
| Cc1cc(C)n(-c2cc(=O)n(C)c(=O)n2C)n1 | 4.35 |
| Cc1ccnc(Sc2nc3c(c(=O)[nH]c(=O)n3C)n2CCCc2ccccc2)n1 | 1.4 |
| Cc1ccc(Cn2c(Sc3nccc(C)n3)nc3c2c(=O)[nH]c(=O)n3C)cc1 | 3.29 |
| Cc1ccc(CNC(=O)CCS(=O)(=O)c2cccc3nonc23)cc1 | 5.43 |
| CCC(=O)Nc1cc(C)c(NC(=O)c2ccco2)cn1 | 4.21 |
| CNC(=O)c1ccc(-c2sc3nc(N4CCOCC4)c4c(c3c2N)CCCC4)o1 | 5.11 |
| CC(=O)NCC(=O)N(c1c(C)n(C)n(-c2ccccc2)c1=O)C1(C(=O)NC2CCCC2)CCCCC1 | -0.72 |
| CCN(CC)S(=O)(=O)c1cc(Br)ccc1OC | 1.97 |
| Cc1ccc(S(=O)(=O)N2CCC(C(=O)N[C@@H](C)C(=O)NCC3CCCO3)CC2)cc1 (stereo not given in full) | -0.73 |
| COc1ccc(C2C3=C(CC(C)(C)CC3=O)Nc3n[nH]c(C)c32)cc1 (stereo not given) | 3.28 |
| O=C(Nc1nnc(C2CC2)o1)c1ccc(S(=O)(=O)N2CCCc3ccccc32)cc1 | -0.41 |
| C=CCNC(=O)c1ccc2c(c1)nnn2C | 4.93 |
| COc1ccc(CNc2oc(COc3ccccc3)nc2C#N)cc1 | 2.19 |
| N#C/C(=C1\CCCN1)c1ccc2ccccc2n1 | 3.18 |

| SMILES | RAM network inhibition [%] |
| --- | --- |
| OCC1(c2cc(C(F)(F)F)n[nH]2)CCCCC1 | -0.68 |
| O=C(OCC(=O)N1CCN(C(=O)c2ccco2)CC1)C1=COCCO1 | 3.69 |
| COc1ccc(Nc2ncnc3c2cnn3Cc2ccccc2)cc1 | 3.74 |
| CCCSc1nc(N)c2c3c(sc2n1)CN(C)CC3 | 6.8 |
| CC(NC(=O)C(C)(C)C)c1nc2ccccc2n1C (stereo not given) | 3.17 |
| CC1CN(C(=O)c2ccccc2C(=O)c2ncc[nH]2)CC(C)O1 (stereo not given) | 2.87 |
| S=c1nc(-c2ccccc2)n(CCN2CCOCC2)c2c1CCCC2 | 6.76 |
| CCCCCCn1c(SCC(=O)c2ccccc2)nc2c1c(=O)[nH]c(=O)n2C | 6.13 |
| COCC(=O)NCc1nc2ccccc2[nH]1 | 2.13 |
| COC(=O)CCC(=O)Oc1ccc(OC(=O)CCC(=O)OC)cc1 | 0.94 |
| CC1Cc2ccccc2N1C(=O)CCS(=O)(=O)c1cccc2nonc12 (stereo not given) | 3.48 |
| O=C(CN1CCN(c2ccccn2)CC1)Nc1cccc(C(F)(F)F)c1 | 2.45 |
| CCN(CC)C(=O)c1cn(CC)c(=O)c2cc(OC)c(OC)cc12 | 2.76 |
| CC1(C)Cc2c(sc3c2c(=N)n(Cc2ccco2)c(=O)n3CC(=O)Nc2cccc(Cl)c2)CO1 | 5.15 |
| CCCCCn1c(=O)[nH]c2cc(C(=O)NCCCN(CC)CC)ccc2c1=O | 3.74 |
| CCOC(=O)C1CCN(C(=O)c2ccc(NC(=O)C3CCCO3)cc2)CC1 (stereo not given) | 3.28 |
| Cc1sc(NC(=O)c2ccco2)c(C(c2cccnc2)N2CCN(c3ccc(F)cc3)CC2)c1C (stereo not given) | 7.4 |
| CCN(CC)S(=O)(=O)c1ccc(NC(=O)Cn2c(=O)oc3ccccc32)cc1 | 5.71 |
| c1ccc(Nc2nc(N3CCCCC3)nc(N3CCNCC3)n2)cc1 | 3.63 |
| Nc1ncnc2c1ncn2C1CCC(CO)C(O)C1 (stereo not given) | 3.68 |
